Source: PubChem (Broad Institute)
This excerpt belongs to a sample that is enriched for hits.
miR-122 inh = activators of miR-122 sensor in Huh7 cells; Huh7 psiCHECK-miR122 Renilla luciferase sensor, 48 h; activation, % at 12.5 µM; 340,000 tested, 0.14% active;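 active = mean activation of 30% or more, with every replicate also reaching 30%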;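 also: 0% = median of neutral control wells and 100% = median of positive control wells; higher luciferase signal means stronger suppression of miR-122 activity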
Starred values were filed as active, the others as inactive.

SMILES	miR-122 inh
C[C@H](O)C#Cc1ccc2c(c1)O[C@@H](CN(C)Cc1cccnc1)[C@H](C)CN([C@@H](C)CO)S2(=O)=O	7
COCC(=O)N(C)C[C@H]1Oc2cc(-c3ccccc3)ccc2S(=O)(=O)N([C@@H](C)CO)C[C@@H]1C	-13
C[C@H](O)C#Cc1ccc2c(c1)O[C@@H](CN(C)C(=O)c1ccncc1)[C@H](C)CN([C@@H](C)CO)S2(=O)=O	-3
CO[C@@H]1CN(C)C(=O)c2ccc(NC(=O)NC(C)C)cc2OC[C@H](C)NC[C@H]1C	-4
C[C@H]1CN([C@@H](C)CO)S(=O)(=O)c2ccc(-c3cccc(C#N)c3)cc2O[C@H]1CN(C)C(=O)Nc1ccccc1F	-4
CO[C@@H]1CN(C)C(=O)c2ccc(NC(=O)NC(C)C)cc2OC[C@@H](C)NC[C@@H]1C	-1
C[C@H]1CN([C@@H](C)CO)C(=O)c2cc(/C=C/c3ccccc3)cnc2O[C@H]1CN(C)C(=O)c1cccnc1	-22
C[C@@H]1CN([C@H](C)CO)C(=O)c2cc(C#Cc3cccc(F)c3)cnc2O[C@H]1CN(C)CC1CCOCC1	0
CO[C@@H]1CN(C)C(=O)c2ccc(NC(=O)C3CCC3)cc2OC[C@@H](C)NC[C@@H]1C	0
COc1ccccc1-c1ccc2c(c1)O[C@H](CN(C)S(=O)(=O)c1ccc(C)cc1)[C@H](C)CN([C@@H](C)CO)S2(=O)=O	-33
CC(=O)N(C)C[C@H]1Oc2cc(C#Cc3ccc(F)cc3)ccc2S(=O)(=O)N([C@H](C)CO)C[C@H]1C	37*
C[C@H](CO)N1C[C@H](C)[C@H](CN(C)C(=O)c2cccnc2)Oc2ncc(-c3ccccc3)cc2C1=O	-8
CCC(=O)N(C)C[C@H]1Oc2cc(C#Cc3ccccc3)ccc2S(=O)(=O)N([C@@H](C)CO)C[C@H]1C	48*
C[C@H](CO)N1C[C@H](C)[C@@H](CN(C)Cc2ccccn2)Oc2cc(-c3cccc(C#N)c3)ccc2S1(=O)=O	-39
C[C@@H]1CN([C@H](C)CO)C(=O)c2cc(C#Cc3cccc(F)c3)cnc2O[C@@H]1CN(C)C(=O)C1CC1	7
Cc1ccc(-n2ncc(C(=O)Nc3cc(Cl)ccc3C)c2C2CCNCC2)cc1C	36*
COCC(=O)N(C)C[C@H]1Oc2cc(-c3cccc(F)c3)ccc2S(=O)(=O)N([C@@H](C)CO)C[C@H]1C	13
C[C@@H]1CN([C@H](C)CO)S(=O)(=O)c2ccc(-c3ccccc3)cc2O[C@H]1CN(C)Cc1cccnc1	-17
C[C@H](CO)N1C[C@H](C)[C@H](CN(C)CC2CCOCC2)Oc2ncc(C3=CCCCC3)cc2C1=O	7
C[C@@H]1CN([C@@H](C)CO)C(=O)c2cc(C#CCc3ccccc3)cnc2O[C@@H]1CN(C)C(=O)C1CCCCC1	-1
CCC(=O)N(C)C[C@H]1Oc2cc(C#C[C@@H](C)O)ccc2S(=O)(=O)N([C@H](C)CO)C[C@H]1C	1
Cc1ccccc1-c1cnc2c(c1)C(=O)N([C@H](C)CO)C[C@H](C)[C@H](CN(C)C(=O)c1ccccc1)O2	0
C[C@@H]1CN([C@H](C)CO)C(=O)c2cc(C#CC3(O)CCCC3)cnc2O[C@@H]1CN(C)C(=O)Cc1ccccc1	2
C[C@H](CO)N1C[C@H](C)[C@H](CN(C)Cc2ccc(C(=O)Nc3ccccc3N)cc2)Oc2ccc(NC(=O)Nc3cccc4ccccc34)cc2CC1=O	-96
NC(=O)Cn1cc(/C=N\NS(=O)(=O)c2ccc(F)cc2)c2ccccc21	-135
SMILES	miR-122 inh
O=C(Nc1ccc(CN2CCOCC2)cc1)c1ccc(-c2ccc(Cl)cc2Cl)o1	34*
C[C@H](CO)N1C[C@H](C)[C@@H](CN(C)Cc2cccnc2)Oc2cc(C#C[C@@H](C)O)ccc2S1(=O)=O	-1
COc1ccc(-c2cnc3c(c2)C(=O)N([C@@H](C)CO)C[C@@H](C)[C@@H](CN(C)C(=O)C2CCOCC2)O3)cc1	-1
C[C@H](CO)N1C[C@H](C)[C@H](CN(C)C(=O)Cc2ccccc2)Oc2ncc(C#CC3(O)CCCC3)cc2C1=O	4
Cc1ccc(S(=O)(=O)N(C)C[C@@H]2Oc3cc(C#CC4CCCC4)ccc3S(=O)(=O)N([C@@H](C)CO)C[C@@H]2C)cc1	-29
C[C@H](O)C#Cc1cnc2c(c1)C(=O)N([C@@H](C)CO)C[C@H](C)[C@H](CN(C)Cc1cncnc1)O2	6
Cc1cc(C(=O)Nc2cccc(O)c2)co1	36*
C[C@@H](O)C#Cc1cnc2c(c1)C(=O)N([C@@H](C)CO)C[C@H](C)[C@@H](CN(C)Cc1cncnc1)O2	-8
CCC(=O)N(C)C[C@H]1Oc2ncc(C#Cc3ccc(OC)cc3)cc2C(=O)N([C@H](C)CO)C[C@H]1C	-4
O=C(C[C@@H]1C[C@H]2c3cc(NS(=O)(=O)c4ccc(F)cc4)ccc3O[C@H]2[C@H](CO)O1)NCc1ccc(-c2ccccc2)cc1	-111
C[C@@H]1CN([C@H](C)CO)C(=O)c2cc(-c3cccc(C#N)c3)cnc2O[C@@H]1CN(C)C	-8
C[C@@H]1CN([C@H](C)CO)S(=O)(=O)c2ccc(-c3ccccc3)cc2O[C@@H]1CN(C)Cc1cncnc1	-9
COc1ccccc1S(=O)(=O)N(C)C[C@H]1Oc2cc(/C=C/c3ccccc3)ccc2S(=O)(=O)N([C@@H](C)CO)C[C@@H]1C	-34
COc1cccc(C#Cc2ccc3c(c2)O[C@H](CN(C)C(C)=O)[C@H](C)CN([C@H](C)CO)S3(=O)=O)c1	5
CN1C(=O)c2cc(NC(=O)c3ccc(C(F)(F)F)cc3)ccc2OC[C@H]2O[C@H](CC(=O)NC3Cc4ccccc4C3)CC[C@@H]21	63*
COCC#Cc1cnc2c(c1)C(=O)N([C@@H](C)CO)C[C@H](C)[C@H](CN(C)C(=O)Nc1c(C)noc1C)O2	-5
CCC(=O)N(C)C[C@@H]1Oc2ncc(C#Cc3ccccc3OC)cc2C(=O)N([C@@H](C)CO)C[C@H]1C	3
C[C@@H]1CN([C@H](C)CO)S(=O)(=O)c2ccc(-c3cncnc3)cc2O[C@@H]1CN(C)C(=O)Cc1ccncc1	5
CCC(=O)Nc1ccc2c(c1)OC[C@H](C)N(C(=O)CN1CCOCC1)C[C@@H](C)[C@@H](OC)CN(C)C2=O	0
CCCN(C)C[C@H]1Oc2ncc(-c3ccccc3OC)cc2C(=O)N([C@@H](C)CO)C[C@H]1C	-4
CCCNC(=O)N(C)C[C@H]1Oc2cc(C#CCOC)ccc2S(=O)(=O)N([C@@H](C)CO)C[C@@H]1C	-18
COc1ccc(-c2oc3ncnc(NCCCN4CCOCC4)c3c2-c2ccc(OC)cc2)cc1	38*
COc1ccc(S(=O)(=O)Nc2cc3c4c(oc3c3ccccc23)CCCC4=O)cc1	-127
C[C@@H]1CN([C@@H](C)CO)S(=O)(=O)c2ccc(-c3ccc(C(=O)N(C)C)cc3)cc2O[C@@H]1CN(C)C(=O)C1CCC1	40*
C[C@H](CO)N1C[C@H](C)[C@H](CN(C)Cc2ccc(-c3ccccc3)cc2)Oc2cc(C#C[C@@H](C)O)ccc2S1(=O)=O	41*
CC(C)CC#Cc1ccc2c(c1)O[C@H](CN(C)C(=O)c1ccccc1)[C@@H](C)CN([C@@H](C)CO)S2(=O)=O	-40
C[C@H]1CN([C@@H](C)CO)C(=O)c2cc(C#CCc3ccccc3)cnc2O[C@@H]1CN(C)C(=O)C1CCCCC1	-1
COc1ccccc1CNS(=O)(=O)c1ccc(-c2cc(C)no2)cc1	-95
C[C@@H]1CN([C@H](C)CO)C(=O)Cc2cc(N(C)C)ccc2O[C@@H]1CN(C)Cc1ccc(C(=O)Nc2ccccc2N)cc1	-130
